{"source": "PubChem BioAssay AID1159580", "about": "(chemical genetic matrix, 2015)", "experiment": "chemical genetic growth profiling, strain panel (AID 1159580);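 further: tested at 20 µM; growth read once vehicle control cultures reached saturation at 30 °C; 1 = growth at the plate median or of vehicle wells; lower values mean less growth of the strain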", "conditions": "S. cerevisiae deletion strains, growth OD", "note": "In all, about 5,500 compounds went through this assay and about 2,000 (36%) were called active. Not shown: some 18% with an inconclusive outcome. The list shows a part of the results. Values without a mark were called inactive. No stated cut-off is given here; in the data, active means normalized growth mostly below about 0.91 (no sharp cut-off); inconclusive means no clear call, values can overlap the other calls; inactive means mostly above about 0.92."}
{"smiles": "CP(=O)(O)CCCN", "values": [{"measurement": "normalized growth", "setting": "locus YAL040C, strain CLN3, hits give low values", "value": 1}, {"measurement": "normalized growth", "setting": "locus YCL061C, strain MRC1 (second series), hits give low values", "value": 1}, {"measurement": "normalized growth", "setting": "locus YDR150W, strain NUM1, hits give low values", "value": 0.983}, {"measurement": "normalized growth", "setting": "locus YER002W, strain NOP16, hits give low values", "value": 0.994}, {"measurement": "normalized growth", "setting": "locus YNL153C, strain GIM3, hits give low values", "value": 0.99}, {"measurement": "normalized growth", "setting": "locus YNL175C, strain NOP13, hits give low values", "value": 0.996}, {"measurement": "normalized growth", "setting": "locus YNL197C, strain WHI3, hits give low values", "value": 1.02}, {"measurement": "normalized growth", "setting": "locus YNL224C, strain SQS1, hits give low values", "value": 0.98}, {"measurement": "normalized growth", "setting": "locus YOR083W, strain WHI5 (second series), hits give low values", "value": 1.01}, {"measurement": "normalized growth", "setting": "locus YPL241C, strain CIN2, hits give low values", "value": 0.989}]}
{"smiles": "NCCCC(O)(P(=O)(O)O)P(=O)(O)O", "values": [{"measurement": "normalized growth", "setting": "locus YAL021C, strain ccr4, hits give low values", "value": 0.993}, {"measurement": "normalized growth", "setting": "locus YAL026C, strain drs2, hits give low values", "value": 0.983}, {"measurement": "normalized growth", "setting": "locus YAL030W, strain snc1, hits give low values", "value": 0.993}, {"measurement": "normalized growth", "setting": "locus YBL061C, strain skt5, hits give low values", "value": 0.978}, {"measurement": "normalized growth", "setting": "locus YBR009C, strain hhf1, hits give low values", "value": 0.988}, {"measurement": "normalized growth", "setting": "locus YBR023C, strain chs3, hits give low values", "value": 0.992}, {"measurement": "normalized growth", "setting": "locus YBR171W, strain sec66, hits give low values", "value": 0.953}, {"measurement": "normalized growth", "setting": "locus YBR231C, strain swc5, hits give low values", "value": 0.977}, {"measurement": "normalized growth", "setting": "locus YBR279W, strain paf1, hits give low values", "value": 0.981}, {"measurement": "normalized growth", "setting": "locus YCL011C, strain gbp2, hits give low values", "value": 0.997}, {"measurement": "normalized growth", "setting": "locus YCL016C, strain dcc1, hits give low values", "value": 0.984}, {"measurement": "normalized growth", "setting": "locus YCL061C, strain MRC1, hits give low values", "value": 0.976}, {"measurement": "normalized growth", "setting": "locus YCL069W, strain vba3, hits give low values", "value": 0.991}, {"measurement": "normalized growth", "setting": "locus YCR088W, strain abp1, hits give low values", "value": 0.972}, {"measurement": "normalized growth", "setting": "locus YDL005C, strain med2, hits give low values", "value": 0.99}, {"measurement": "normalized growth", "setting": "locus YDL040C, strain nat1, hits give low values", "value": 0.989}, {"measurement": "normalized growth", "setting": "locus YDR001C, strain nth1, hits give low values", "value": 0.983}, {"measurement": "normalized growth", "setting": "locus YDR069C, strain doa4, hits give low values", "value": 1}, {"measurement": "normalized growth", "setting": "locus YDR137W, strain rgp1, hits give low values", "value": 1}, {"measurement": "normalized growth", "setting": "locus YDR159W, strain sac3, hits give low values", "value": 1}, {"measurement": "normalized growth", "setting": "locus YDR195W, strain ref2", "value": 0.943}, {"measurement": "normalized growth", "setting": "locus YDR297W, strain sur2, hits give low values", "value": 0.991}, {"measurement": "normalized growth", "setting": "locus YDR334W, strain swr1, hits give low values", "value": 0.967}, {"measurement": "normalized growth", "setting": "locus YDR335W, strain msn5, hits give low values", "value": 0.99}, {"measurement": "normalized growth", "setting": "locus YDR392W, strain spt3, hits give low values", "value": 0.964}, {"measurement": "normalized growth", "setting": "locus YEL003W, strain gim4, hits give low values", "value": 0.989}, {"measurement": "normalized growth", "setting": "locus YEL037C, strain rad23, hits give low values", "value": 0.978}, {"measurement": "normalized growth", "setting": "locus YEL061C, strain CIN8 (second series), hits give low values", "value": 0.973}, {"measurement": "normalized growth", "setting": "locus YER015W, strain faa2, hits give low values", "value": 0.987}, {"measurement": "normalized growth", "setting": "locus YER016W, strain bim1, hits give low values", "value": 0.984}, {"measurement": "normalized growth", "setting": "locus YER111C, strain swi4, hits give low values", "value": 0.978}, {"measurement": "normalized growth", "setting": "locus YER155C, strain BEM2 (second series), hits give low values", "value": 0.968}, {"measurement": "normalized growth", "setting": "locus YFR010W, strain ubp6, hits give low values", "value": 0.968}, {"measurement": "normalized growth", "setting": "locus YGL167C, strain pmr1, hits give low values", "value": 0.98}, {"measurement": "normalized growth", "setting": "locus YGL173C, strain kem1, hits give low values", "value": 0.959}, {"measurement": "normalized growth", "setting": "locus YGL227W, strain vid30, hits give low values", "value": 0.97}, {"measurement": "normalized growth", "setting": "locus YGL240W, strain doc1, hits give low values", "value": 0.995}, {"measurement": "normalized growth", "setting": "locus YGL253W, strain hxk2, hits give low values", "value": 0.977}, {"measurement": "normalized growth", "setting": "locus YHR013C, strain ard1, hits give low values", "value": 0.97}, {"measurement": "normalized growth", "setting": "locus YHR027C, strain rpn1, hits give low values", "value": 0.983}, {"measurement": "normalized growth", "setting": "locus YHR030C, strain SLT2, hits give low values", "value": 0.979}, {"measurement": "normalized growth", "setting": "locus YHR079C, strain IRE1, hits give low values", "value": 0.968}, {"measurement": "normalized growth", "setting": "locus YHR142W, strain chs7, hits give low values", "value": 0.972}, {"measurement": "normalized growth", "setting": "locus YJL092W, strain hpr5, hits give low values", "value": 0.972}, {"measurement": "normalized growth", "setting": "locus YJL095W, strain BCK1 (second series), hits give low values", "value": 0.985}, {"measurement": "normalized growth", "setting": "locus YJL095W, strain BCK1, hits give low values", "value": 1}, {"measurement": "normalized growth", "setting": "locus YJL115W, strain asf1, hits give low values", "value": 0.976}, {"measurement": "normalized growth", "setting": "locus YJL129C, strain trk1, hits give low values", "value": 0.964}, {"measurement": "normalized growth", "setting": "locus YJL154C, strain vps35, hits give low values", "value": 0.974}, {"measurement": "normalized growth", "setting": "locus YJL164C, strain tpk1, hits give low values", "value": 0.996}, {"measurement": "normalized growth", "setting": "locus YJL166W, strain qcr8, hits give low values", "value": 1}, {"measurement": "normalized growth", "setting": "locus YJL187C, strain SWE1, hits give low values", "value": 0.991}, {"measurement": "normalized growth", "setting": "locus YJR066W, strain TOR1, hits give low values", "value": 0.952}, {"measurement": "normalized growth", "setting": "locus YKL160W, strain elf1, hits give low values", "value": 0.99}, {"measurement": "normalized growth", "setting": "locus YKR026C, strain gcn3, hits give low values", "value": 0.98}, {"measurement": "normalized growth", "setting": "locus YKR091W, strain srl3, hits give low values", "value": 0.981}, {"measurement": "normalized growth", "setting": "locus YLL001W, strain dnm1, hits give low values", "value": 0.987}, {"measurement": "normalized growth", "setting": "locus YLL026W, hits give low values", "value": 0.995}, {"measurement": "normalized growth", "setting": "locus YLL041C, strain sdh2, hits give low values", "value": 1.01}, {"measurement": "normalized growth", "setting": "locus YLR027C, strain aat2, hits give low values", "value": 1}, {"measurement": "normalized growth", "setting": "locus YLR113W, strain HOG1, hits give low values", "value": 1}, {"measurement": "normalized growth", "setting": "locus YLR221C, strain rsa3, hits give low values", "value": 0.99}, {"measurement": "normalized growth", "setting": "locus YLR258W, strain gsy2, hits give low values", "value": 0.998}, {"measurement": "normalized growth", "setting": "locus YLR262C, strain YPT6 (second series), hits give low values", "value": 0.973}, {"measurement": "normalized growth", "setting": "locus YLR320W, strain mms22, hits give low values", "value": 0.987}, {"measurement": "normalized growth", "setting": "locus YLR342W, strain FKS1, hits give low values", "value": 0.978}, {"measurement": "normalized growth", "setting": "locus YLR357W, strain rsc2, hits give low values", "value": 0.975}, {"measurement": "normalized growth", "setting": "locus YLR370C, strain arc18, hits give low values", "value": 0.976}, {"measurement": "normalized growth", "setting": "locus YLR384C, strain iki3, hits give low values", "value": 0.978}, {"measurement": "normalized growth", "setting": "locus YML120C, strain ndi1, hits give low values", "value": 0.989}, {"measurement": "normalized growth", "setting": "locus YMR058W, strain fet3, hits give low values", "value": 0.977}, {"measurement": "normalized growth", "setting": "locus YMR125W, strain sto1, hits give low values", "value": 0.978}, {"measurement": "normalized growth", "setting": "locus YMR129W, hits give low values", "value": 0.99}, {"measurement": "normalized growth", "setting": "locus YMR205C, strain PFK2, hits give low values", "value": 0.996}, {"measurement": "normalized growth", "setting": "locus YMR231W, strain pep5, hits give low values", "value": 0.962}, {"measurement": "normalized growth", "setting": "locus YNL071W, strain lat1, hits give low values", "value": 0.985}, {"measurement": "normalized growth", "setting": "locus YNL183C, strain NPR1, hits give low values", "value": 0.978}, {"measurement": "normalized growth", "setting": "locus YNL209W, strain ssb2, hits give low values", "value": 0.982}, {"measurement": "normalized growth", "setting": "locus YNL248C, strain rpa49, hits give low values", "value": 0.985}, {"measurement": "normalized growth", "setting": "locus YNL322C, strain KRE1 (second series), hits give low values", "value": 0.98}, {"measurement": "normalized growth", "setting": "locus YNR049C, strain mso1, hits give low values", "value": 0.987}, {"measurement": "normalized growth", "setting": "locus YOR001W, strain rrp6, hits give low values", "value": 0.983}, {"measurement": "normalized growth", "setting": "locus YOR070C, strain gyp1, hits give low values", "value": 0.972}, {"measurement": "normalized growth", "setting": "locus YOR080W, strain dia2, hits give low values", "value": 0.979}, {"measurement": "normalized growth", "setting": "locus YOR083W, strain WHI5, hits give low values", "value": 0.99}, {"measurement": "normalized growth", "setting": "locus YOR106W, strain vam3, hits give low values", "value": 0.956}, {"measurement": "normalized growth", "setting": "locus YOR231W, strain MKK1, hits give low values", "value": 0.989}, {"measurement": "normalized growth", "setting": "locus YOR265W, strain rbl2, hits give low values", "value": 0.995}, {"measurement": "normalized growth", "setting": "locus YOR270C, strain vph1, hits give low values", "value": 0.965}, {"measurement": "normalized growth", "setting": "locus YOR290C, strain snf2, hits give low values", "value": 0.98}, {"measurement": "normalized growth", "setting": "locus YPL051W, strain arl3, hits give low values", "value": "0.899 (active)"}, {"measurement": "normalized growth", "setting": "locus YPL078C, strain atp4, hits give low values", "value": 0.976}, {"measurement": "normalized growth", "setting": "locus YPL106C, strain sse1, hits give low values", "value": 0.983}, {"measurement": "normalized growth", "setting": "locus YPL240C, strain hsp82, hits give low values", "value": 0.992}, {"measurement": "normalized growth", "setting": "locus YPL256C, strain CLN2, hits give low values", "value": 0.973}]}
